Screens deposited in PubChem by The Scripps Research Institute Molecular Screening Center.
Shown are actives, neighbours in structure and some others; about 1.1% of the full set was active somewhere.
LRH-1 inv ag = suppresses constitutive activity of human LRH-1 | O00482 | HEK293T StAR-luciferase reporter, LRH-1 transfected, 24 h | inhibition, % at 3.6 µM | 0.13% of 360,000 active;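 active = inhibition above the mean inhibition of all tested compounds plus 3 SD, cut at about 73% in these data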;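 note: 0% = DMSO wells and 100% = reporter-only cells lacking LRH-1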
SRC3 inh = human NCOA3 inhibition; Q9Y6Q9; HEK293 GAL4-SRC3 luciferase reporter, luminescence; inhibition, % at 3.6 µM; 0.17% of 360,000 active; AID 588352;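 active = inhibition above a per-campaign cutoff, the mean of all compounds plus 3 SD, cut at about 60% in these data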;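 note: 0% = DMSO-treated cells and 100% = gossypol-treated cells at 36 µM; higher means less SRC3-driven luciferase light from the GAL4 reporter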
GalR3 antagonist = antagonists of human GalR3 | HEK293 GalR3-CNG cAMP membrane potential fluorescence; galR3 body fused to GalR1 C-terminus | O60755 | inhibition, % at 3 µM | 0.44% of 360,000 active;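 active = inhibition above the screen-wide average plus 3 SD, cut at about 13% in these data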;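 note: forskolin and galanin both at EC90 stimulate the cells; cAMP rise reported by CNG channel membrane potential dye signal; 0% = forskolin plus galanin with DMSO and 100% = forskolin alone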
NCOA1 inh = inhibitors of human steroid receptor coactivator 1 (SRC1); HEK293 GAL4-SRC1 luciferase reporter, luminescence; inhibition, % at 3.6 µM; Q15788; AID 588354; 0.12% of 360,000 active;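 active = inhibition above the campaign mean plus 3 SD, with each screening campaign given its own cutoff, cut at about 60% in these data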;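 note: 0% = DMSO treated cells and 100% = gossypol at 36 µM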
SRC2 inh = human SRC2 (NCOA2) inhibition; HEK293 GAL4-SRC2 luciferase reporter, luminescence; AID 651957; inhibition, % at 9 µM; 0.17% of 370,000 active;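 active = inhibition above the mean inhibition of all tested compounds plus 3 SD, set per campaign, cut at about 52% in these data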;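 note: 0% = DMSO treated cells and 100% = cells given Gossypol at 36 µM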
COUP-TFII inh = NR2F2 (human) inhibition, primary screen; inhibition, % at 8.6 µM; P24468; 0.7% of 370,000 active; HEK293T NGFI-A luciferase reporter, luminescence;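 active = inhibition above a per-plate cutoff, mean inhibition of test wells between control levels plus 3 SD, cut at about 38% in these data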;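 note: cells cotransfected with COUP-TFII expression vector driving the NGFI-A reporter; 0% = median of COUP-TF2 test wells and 100% = reporter-only cells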
Gal4-VP16 ctr = inhibits VP16 reporter, flagging COUP-TFII antagonist hits. 25% of 2,500 active. shares compounds with COUP-TFII inh. HEK293 Gal4-VP16 luciferase reporter, luminescence. inhibition, % at 8.5 µM; in the data active = inhibition above about 13%
COUP-TFII conf = COUP-TFII (NR2F2) inhibition, confirmation assay; shares compounds with COUP-TFII inh; HEK293 NGFI-A luciferase reporter, luminescence; inhibition, % at 8.5 µM; 45% of 2,500 active;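 active = mean inhibition over three repeats above a set limit taken from the earlier primary screen, cut at about 38% in these data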;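 note: 100% = cells given the luciferase reporter alone without the COUP-TF2 vector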
An asterisk follows results filed as active; · = no result shown.

SMILES	LRH-1 inv ag	SRC3 inh	GalR3 antagonist	NCOA1 inh	SRC2 inh	COUP-TFII inh	Gal4-VP16 ctr	COUP-TFII conf
NC1=NC[C@H](Cc2ccc(O)cc2)N1CCCCC1CCCCC1	33	18	-5	9	8	38*	15*	26
Cc1csc(NC(=O)Cc2nn(C)c(=O)c3ccccc23)n1	7	10	-3	2	13	45*	-4	25
CCc1nc2ccccc2c(C(=O)OCC(=O)Nc2cccc(S(=O)(=O)N3CCOCC3)c2)c1C	10	39	-3	7	4	65*	11	30
COC(=O)[C@]12C[C@H](CC(=O)N3CCOCC3)C(=O)N(Cc3ccco3)C1=C[C@H](C(C)(C)C)O[C@@H]2C	·	·	·	·	-18	7	·	·
CN1/C(=C\C=C2/SC(=S)NC2=O)C(C)(C)c2ccccc21	27	20	-8	23	34	42*	14*	24
O=S1(=O)c2ccc(N3CCCC3)cc2Oc2ccccc2CN1Cc1cn(Cc2ccccc2C(F)(F)F)nn1	·	·	·	·	13	-11	·	·
CC(=O)Nc1ccc(SCC(=O)c2cc(C)n(-c3ccccc3)c2C)cc1	8	47	0	38	26	54*	23*	40*
CC(=O)c1c(C)[nH]c(C(=O)OCC(=O)Nc2cccc(S(=O)(=O)N(C)C)c2)c1C	17	24	-3	9	12	-11	·	·
CCOc1ccc(-c2csc(Cn3c(CN4CCN(C)CC4)nc4ccccc4c3=O)n2)cc1	-29	17	-6	-9	16	39*	-11	7
Cc1csc2c(N3CCN(S(=O)(=O)c4ccc(Cl)cc4)CC3)ncnc12	4	27	-9	10	5	2	·	·
COC(=O)CCCn1cc(CN2CC=CS2(=O)=O)nn1	·	·	·	·	11	-13	·	·
CCN(CC)S(=O)(=O)c1cc(NC(=O)C2CC(=O)N(Cc3ccccc3)C2)ccc1Cl (configuration not stated)	16	20	-5	5	12	53*	1	25
N#Cc1cccc(OC[C@@H](O)CN2CCC(C(O)(c3ccccc3)c3ccccc3)CC2)c1	·	·	·	·	-20	-11	·	·
O=C(CSc1nc2ccccc2o1)Nc1nc2c(s1)CCCC2	29	28	-1	21	12	52*	-44	36
COCCNc1nc(NCc2ccc(C(C)C)cc2)c2sccc2n1	7	10	-9	19	3	38*	1	22
CCOc1ccc(N(CC(=O)Nc2c(C)n(C)n(-c3ccccc3)c2=O)S(=O)(=O)c2ccc3c(c2)N(C(=O)C2CCC2)CC3)cc1	·	·	·	·	-34	-2	·	·
OC(CNc1ncnc2sccc12)c1ccccc1 (configuration not stated)	-57	-52	5	-55	-17	40*	-150	-35
Fc1ccccc1CNc1ncnc2sccc12	33	27	-10	22	27	48*	10	41*
Cc1ccc2c(c1)nnn2C1CCN(S(=O)(=O)c2ccc(C(=O)N3C(C)CCCC3C)cc2)CC1 (configuration not stated)	9	28	-2	19	27	42*	8	55*
C=CCOc1ccc(CN(C)C(=O)CNC(=O)c2ccc(-c3ccccc3)cc2)cc1	22	6	-6	1	12	47*	1	36
CCOC(=O)N=Nc1c(O)n(CC(=O)OC)c2ccccc12	-17	2	-3	-1	4	2	·	·
CC(C)(C)c1ccc2c(c1)OC(C(=O)N/N=C/c1ccc[nH]1)CO2 (configuration not stated)	·	·	·	·	·	47*	0	40*
COc1ccc(-c2nc(C#N)c(NCc3cccnc3)o2)cc1OC	-2	-25	0	-23	-21	-10	·	·
Cc1cc(C)cc(C(=O)OCCN2CCN(C3CN(Cc4cn(Cc5ccccc5F)nn4)S(=O)(=O)C3)CC2)c1 (configuration not stated)	·	·	·	·	14	49*	-7	6
O=C(OC12CCCN(C1)/C(=C/c1ccccc1)C2)C1CCCC1 (configuration not stated)	·	·	·	·	-6	-9	·	·
SMILES	LRH-1 inv ag	SRC3 inh	GalR3 antagonist	NCOA1 inh	SRC2 inh	COUP-TFII inh	Gal4-VP16 ctr	COUP-TFII conf
CN(C)c1ccc(CNc2ncnc3sccc23)cc1	47	12	0	25	19	66*	11	52*
CS(=O)(=O)N(CCc1ccccc1)CC(=O)N1CCN(Cc2ccc3c(c2)OCO3)CC1	24	-1	-5	-1	0	2	·	·
O=C(CCN1C(=O)/C(=C/c2ccccc2Cl)SC1=S)NNC(=O)c1cccnc1	-4	22	0	4	14	13	·	·
COC1=CC(=O)c2nc(Cl)ccc2C1=O	76*	59	-10	64*	49	38*	35*	26
O=C(Nc1cccc(S(=O)(=O)N2CCOCC2)c1)c1cccc(S(=O)(=O)N2CCCC2)c1	3	2	-1	-9	-8	21	·	·
O=C(Nc1ccccc1)c1ccc(S(=O)(=O)N2CCCCC2)cc1	-9	-16	0	0	5	8	·	·
O=C(NCc1cccnc1)c1c[nH]c2cc3c(cc2c1=O)OCCO3	-15	-4	-6	-13	-44	39*	-117	30
Cc1ccc(NC(=O)CCN2CCN(CCO)CC2)cc1	-11	-38	-1	-6	-18	-6	·	·
CCN(c1ccccc1)S(=O)(=O)c1ccc(C(=O)Nc2cccc(NC(C)=O)c2)cc1	-8	15	-9	-14	1	7	·	·
O=C(CSc1nc2ccccc2s1)N/N=C/c1ccccc1C(=O)O	24	17	1	-5	22	43*	-5	17
COc1ccc(-c2sc3ccc(N4CCOCC4)cc3c2C#CC2(O)CCCCC2)cc1	-2	-2	-7	-17	-20	-6	·	·
O=C(NCCc1c[nH]c2ccccc12)OCc1cn(Cc2cccc(F)c2)nn1	·	·	·	·	-14	-20	·	·
O=C1c2cccnc2-c2ncccc21	10	25	-3	-4	-17	15	·	·
C=CCSc1nc2ccccc2n1C(=O)/C=C/c1ccc(OC)c(OC)c1	7	-2	-7	-14	-3	-14	·	·
